Measured values: the supplement of paper PMC9262897, “Low-cost anti-mycobacterial drug discovery using engineered E. coli” (Nature Communications, 2022)
Structures can show the parent of a compound that is named as a salt. ± gives the standard deviation of the averaged measurements.

What follows are compounds tested on E. coli TESEC Mtb Alr (assay: growth (OD600 after 10 h); higher = more growth (less inhibition)). Conditions: arabinose 1000000 nM; compound 0.1 mM; raw OD600 reference: median of DMSO wells 0.193, cell-free background 0.041.
Method: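 TESEC Mtb Alr E. coli, or the Alr+ wild-type control, in 384-well plates with Prestwick library compounds at 0.1 mM and 1% DMSO, across arabinose induction levels of 1E3 to 1E7 nM. Growth is read as OD600 after 10 h at 37 °C in triplicate biological replicates.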

Point of comparison: CCCOc1ccc(C(=O)OCCN(CC)CC)cc1N [Proparacaine hydrochloride], growth 0.17 ± 0.0027. Against it:
- CN(C)CC/C=C1/c2ccccc2COc2ccc(CC(=O)O)cc21 [Olopatadine hydrochloride] — higher, 0.231 ± 0.013
- C[C@]12CCC(=O)C=C1C=C[C@@H]1[C@@H]2CC[C@@]2(C)[C@H]1CC[C@@]21CCC(=O)O1 [Canrenone] — lower, 0.0738 ± 0.0044
- CCC(C)n1ncn(-c2ccc(N3CCN(c4ccc(OCC5COC(Cn6cncn6)(c6ccc(Cl)cc6Cl)O5)cc4)CC3)cc2)c1=O (stereo unspecified) [Itraconazole] — within error, 0.171 ± 0.017
- COc1ccc([C@@H]2Sc3ccccc3N(CCN(C)C)C(=O)[C@@H]2OC(C)=O)cc1 [Diltiazem hydrochloride] — lower, 0.139 ± 0.0028
- CCc1cccc2c3c([nH]c12)C(CC)(CC(=O)O)OCC3 (stereo unspecified) [Etodolac] — lower, 0.147 ± 0.004
- N=C(N)NC(=O)c1nc(Cl)c(N)nc1N [Amiloride hydrochloride dihydrate] — higher, 0.181 ± 0.0048
- N=C(N)c1ccc(OCCCCCOc2ccc(C(=N)N)cc2)cc1 [Pentamidine isethionate] — lower, 0.0538 ± 0.0022
- COc1ccccc1O [Guaiacol] — higher, 0.203 ± 0.012
- CN(C)CCOC1=Cc2ccccc2Sc2ccc(Cl)cc21 [Zotepine] — lower, 0.0636 ± 0.0007
- CC(=O)N[C@@H](CS)C(=O)O [Acetylcysteine] — higher, 0.21 ± 0.012

Same assay, conditions: arabinose 10000000 nM; compound 0.1 mM; raw OD600 reference: median of DMSO wells 0.146, cell-free background 0.041

Point of comparison: Cc1onc(-c2c(F)cccc2Cl)c1C(=O)N[C@@H]1C(=O)N2[C@@H]1SC(C)(C)[C@@H]2C(=O)O [Flucloxacillin sodium], growth 0.136 ± 0.0023. Against it:
- CN(C/C=C/c1ccccc1)Cc1cccc2ccccc12 [Naftifine hydrochloride] — lower, 0.0527 ± 0.00066
- COc1ccccc1Oc1c(NS(=O)(=O)c2ccc(C(C)(C)C)cc2)nc(-c2ncccn2)nc1OCCO [Bosentan] — higher, 0.147 ± 0.0018
- O=C(O)CCC(=O)Nc1ccc(S(=O)(=O)Nc2nccs2)cc1 [Succinylsulfathiazole] — higher, 0.157 ± 0.0071
- NC(=O)OCC(O)COc1ccc(Cl)cc1 (stereo unspecified) [Chlorphensin carbamate] — higher, 0.162 ± 0.0045
- C(=C\c1ccccc1)/CN1CCN(C(c2ccccc2)c2ccccc2)CC1 [Cinnarizine] — higher, 0.149 ± 0.0039
- Cc1ccccc1OCC(O)CO (stereo unspecified) [Mephenesin] — within error, 0.14 ± 0.0045
- O=C(O)CN(CCN(CC(=O)O)CC(=O)O)CCN(CC(=O)O)CC(=O)O [Pentetic acid] — lower, 0.0607 ± 0.00086
- CC(=O)OCC(=O)[C@@]1(OC(C)=O)[C@@H](C)C[C@H]2[C@@H]3C[C@H](F)C4=CC(=O)C=C[C@]4(C)[C@@]3(F)[C@@H](O)C[C@@]21C [Diflorasone Diacetate] — higher, 0.17 ± 0.0046
- O=C1C(CC[S+]([O-])c2ccccc2)C(=O)N(c2ccccc2)N1c1ccccc1 (stereo unspecified) [Sulfinpyrazone] — higher, 0.146 ± 0.0031
- O=C(CCNNC(=O)c1ccncc1)NCc1ccccc1 [Nialamide] — higher, 0.144 ± 0.0023
- C[N+]1(C)CCC(=C(c2ccccc2)c2ccccc2)CC1 [Diphemanil methylsulfate] — higher, 0.153 ± 0.0035
- Cc1ccc(C)c(OCCCC(C)(C)C(=O)O)c1 [Gemfibrozil] — lower, 0.121 ± 0.0017
- O=C1CCc2cc(OCCCCc3nnnn3C3CCCCC3)ccc2N1 [Cilostazol] — lower, 0.123 ± 0.0057
- COc1cc(C(=O)NCc2ccc(OCCN(C)C)cc2)cc(OC)c1OC [Trimethobenzamide hydrochloride] — higher, 0.159 ± 0.0019
- Cc1nnc(SCC2=C(C(=O)O)N3C(=O)[C@@H](NC(=O)Cn4cnnn4)[C@H]3SC2)s1 [Cefazolin sodium salt] — higher, 0.145 ± 0.0033
- N#Cc1ccc(C(c2ccc(C#N)cc2)n2cncn2)cc1 [Letrozole] — higher, 0.146 ± 0.0044
- CCOc1nc2cccc(C(=O)O)c2n1Cc1ccc(-c2ccccc2-c2nnn[nH]2)cc1 [Candesartan] — within error, 0.141 ± 0.0058
- CC(CNC1CCCCC1)OC(=O)c1ccccc1 (stereo unspecified) [Hexylcaine hydrochloride] — higher, 0.1577 ± 0.0015
- C#C[C@]1(O)CC[C@H]2[C@@H]3CCC4=Cc5oncc5C[C@]4(C)[C@H]3CC[C@@]21C [Danazol] — higher, 0.152 ± 0.0057
- CC1CC(OC(=O)c2ccccc2O)CC(C)(C)C1 (stereo unspecified) [Homosalate] — higher, 0.15 ± 0.0039
- CCOc1ccc2c(c1)C(C)=CC(C)(C)N2 [Ethoxyquin] — higher, 0.227 ± 0.067
- CN(C)CCN(Cc1ccc(Cl)cc1)c1ccccn1 [Chloropyramine hydrochloride] — within error, 0.128 ± 0.006
- COc1ccc([C@@H]2CC(=O)c3c(O)cc(O[C@@H]4O[C@H](CO[C@@H]5O[C@@H](C)[C@H](O)[C@@H](O)[C@H]5O)[C@@H](O)[C@H](O)[C@H]4O)cc3O2)cc1O [Hesperidin] — higher, 0.145 ± 0.0031
- CO[C@H]1C[C@H](O[C@H]2[C@H](C)[C@@H](O[C@@H]3O[C@H](C)C[C@H](N(C)C)[C@H]3OC(C)=O)[C@@H](C)C[C@@]3(CO3)C(=O)[C@H](C)[C@@H](OC(C)=O)[C@@H](C)[C@@H](C)OC(=O)[C@@H]2C)O[C@@H](C)[C@@H]1OC(C)=O [Troleandomycin] — lower, 0.0672 ± 0.00087
- CCCCCN(CCCCC)C(=O)C(CCC(=O)O)NC(=O)c1ccc(Cl)c(Cl)c1 (stereo unspecified) [Lorglumide sodium salt] — lower, 0.125 ± 0.0012
- CC(Oc1ccccc1)C(=O)N[C@@H]1C(=O)N2[C@@H]1SC(C)(C)[C@@H]2C(=O)O (stereo partly specified) [Phenethicillin potassium salt] — within error, 0.139 ± 0.0076
- C#C[C@]1(O)CC[C@H]2[C@@H]3CCC4=CC(=O)CC[C@@H]4[C@H]3CC[C@@]21C [Norethindrone] — within error, 0.134 ± 0.0033
- CC[C@H](C)[C@H](N)C1=N[C@H](C(=O)N[C@@H](CC(C)C)C(=O)N[C@H](CCC(=O)O)C(=O)N[C@H](C(=O)N[C@H]2CCCCNC(=O)[C@H](CC(N)=O)NC(=O)[C@@H](CC(=O)O)NC(=O)[C@H](Cc3cnc[nH]3)NC(=O)[C@@H](Cc3ccccc3)NC(=O)[C@H]([C@@H](C)CC)NC(=O)[C@@H](CCCN)NC2=O)[C@@H](C)CC)CS1 [Bacitracin] — higher, 0.214 ± 0.013
- CN(C)CC/C=C1/c2ccccc2COc2ccc(CC(=O)O)cc21 [Olopatadine hydrochloride] — lower, 0.126 ± 0.0042
- C[C@]12CCC(=O)C=C1C=C[C@@H]1[C@@H]2CC[C@@]2(C)[C@H]1CC[C@@]21CCC(=O)O1 [Canrenone] — within error, 0.126 ± 0.0083
- CCC(C)n1ncn(-c2ccc(N3CCN(c4ccc(OCC5COC(Cn6cncn6)(c6ccc(Cl)cc6Cl)O5)cc4)CC3)cc2)c1=O (stereo unspecified) [Itraconazole] — higher, 0.148 ± 0.005
- CCCOc1ccc(C(=O)OCCN(CC)CC)cc1N [Proparacaine hydrochloride] — higher, 0.153 ± 0.0029
- COc1ccc([C@@H]2Sc3ccccc3N(CCN(C)C)C(=O)[C@@H]2OC(C)=O)cc1 [Diltiazem hydrochloride] — within error, 0.139 ± 0.0037
- CCc1cccc2c3c([nH]c12)C(CC)(CC(=O)O)OCC3 (stereo unspecified) [Etodolac] — within error, 0.1376 ± 0.00061
- N=C(N)NC(=O)c1nc(Cl)c(N)nc1N [Amiloride hydrochloride dihydrate] — higher, 0.15 ± 0.0063
- N=C(N)c1ccc(OCCCCCOc2ccc(C(=N)N)cc2)cc1 [Pentamidine isethionate] — lower, 0.095 ± 0.001
- COc1ccccc1O [Guaiacol] — within error, 0.135 ± 0.0042
- CN(C)CCOC1=Cc2ccccc2Sc2ccc(Cl)cc21 [Zotepine] — lower, 0.0782 ± 0.003
- CC(=O)N[C@@H](CS)C(=O)O [Acetylcysteine] — within error, 0.142 ± 0.0051
